# From PubChem BioAssay
# CF NFkB inh: inhibitors of PAF-induced NF-kB signaling, primary screen, cell-based, GFP fluorescence, uHTS; KKLEB NF-kB-GFP reporter, GFP fluorescence overnight; inhibition, % at 5 µM; actives 0.86% (n = 360,000); AID 588850, 2011;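 active = at least 50% inhibition at 5 µM, scaled per plate between neutral and stimulator controls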;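 also: PAF is a Pseudomonas aeruginosa culture filtrate used as stimulus; plate controls were PAF-stimulated DMSO wells for no effect and unstimulated DMSO wells for full effect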
# HIF-2a block: HIF-2a reporter inhibitors, primary screen, luminescence, 786-0 RCC cells | actives 0.72% (n = 360,000) | 786-0 RCC cells HIF-2a reporter, luciferase luminescence, overnight | AID 624352, 2012 | inhibition, % at 18.8 µM;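 active = inhibition of the luminescence signal of 40% or more relative to plate controls, in a single-dose primary screen at 18.75 µM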
# TWEAK Fn14 block: inhibitors of TWEAK-Fn14 signaling, primary screen, luciferase reporter cells, uHTS. inhibition, % at 10 µM. TWEAK-stimulated Fn14 reporter cells, luciferase luminescence, 8 h. AID 1159606, 2016. actives 2% (n = 360,000); in the data active = inhibition above about 50%
# Peg3 prom inh: Peg3 promoter-driven luciferase inhibitors, primary screen, cell-based, HeLa, luciferase luminescence; HeLa PEG-Prom luciferase reporter, overnight; inhibition, % at 20 µM; actives 1.7% (n = 360,000); AID 588405, 2011;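 active = inhibition of at least 50% at 20 µM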
# TROY NFkB inh: inhibitors of TROY-driven NF-kB signaling, primary screen, Q293 LMP1-TROYcd cells, NF-kB luciferase, uHTS. Q293 LMP1-TROYcd NF-kB luciferase reporter, 4 h. inhibition, % at 10 µM. actives 0.98% (n = 360,000);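 active = compounds whose plate-normalised and pattern-corrected inhibition of the luciferase reporter signal at the single screening dose is 50% or more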
# KKLEB tox: cytotoxicity in KKLEB CF airway cells, primary screen, cytotoxicity control for CF NF-kB inhibitor project, cell-based, uHTS, fluorescence assay plates; activity change (cytotoxicity), % at 5 µM; actives 0.36% (n = 360,000); KKLEB CF airway cells viability, ATPlite luminescence, overnight; stronger effect = lower value; cells stimulated with P. aeruginosa culture filtrate;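 active = corrected activity change at or below -50% at 5 µM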
# * hit, by the source's call; nt = not tested or not shown. The list is not random: actives were taken first. Their share in the collection is about 4%.
SMILES,CF NFkB inh,HIF-2a block,TWEAK Fn14 block,Peg3 prom inh,TROY NFkB inh,KKLEB tox
O=C(NCc1ccccc1)C1=C[C@H](C2CCCCC2)C[C@H](OCCCCO)O1,16,-10,-9,0,-29,-21
Cc1ccc(C(c2cc(Cl)c3cccnc3c2O)N2CCN(C)CC2)cc1 (configuration not stated),39,43*,-2,37,-3,-28
O=C1/C(=C/C=C/c2ccccc2)Oc2c1ccc(O)c2CN1CCN(CCO)CC1,2,0,2,-21,-24,6
CCn1c(C(O)c2cccc(OC)c2OC)nc2ccccc21 (configuration not stated),-7,23,2,16,4,2
CCn1c(CNc2nc3ccccc3n2C(C)C)nc2ccccc21,5,15,99*,9,7,-9
CC(C)N1CCc2c(sc(NC(=O)c3nc4ccccc4s3)c2C(N)=O)C1,-18,-70,20,-39,28,-14
O=C(NCc1nc2ccccc2[nH]1)C1=C[C@@H](c2csc3ccccc23)C[C@@H](OCc2ccc(CO)cc2)O1,-6,2,57*,35,38,4
O=C(Cc1ccc(Cl)cc1)Nc1ccc(S(=O)(=O)N2CCOCC2)cc1,-14,14,-6,9,16,14
Cc1cc2c(cc1C)N(Cc1ccc(Cl)cc1)C1=NCCCN12,5,20,5,57*,11,3
COCCOc1ccc(C(F)(F)F)cc1NC(=O)c1ccccc1,2,12,7,14,6,4
COc1ccc(C=O)cc1Cn1c(C)cc(C)c(C#N)c1=O,9,16,7,51*,17,-3
CC(Nc1c([N+](=O)[O-])c(=O)oc2ccccc12)C(Cl)c1ccccc1 (configuration not stated),-8,25,50*,50*,3,4
O=C1NC(=Nc2ccc(Cl)cc2)/C(=C/c2ccco2)S1,17,-16,3,63*,-29,-18
Cc1nn(-c2ccccc2)c(C)c1NC(=O)COc1ccc2ccccc2c1,3,17,45,34,55*,-4
N#CC(C#N)=C(Nc1ccccc1)c1ccccc1,-10,1,8,6,-6,0
Cc1nc(NC(=O)c2ccco2)sc1C(=O)O,7,22,59*,42,36,-5
Cc1ccc(C)c(OCCC(=O)NNC(=O)c2ccccc2)c1,10,7,-6,13,4,-19
O=C(Nc1c(C(=O)Nc2ccccc2)cnn1-c1ccccc1)c1ccco1,-8,-7,-8,7,0,0
CN(CC(=O)Nc1c(Cl)cccc1Cl)CC(=O)N(C)C1(C#N)CCCCC1,-1,6,7,5,1,4
c1ccc(COc2ncnc3c2ncn3CCCNC2CCN(Cc3ccccc3)CC2)cc1,33,-30,-27,61*,-16,-27
CCc1cc2c(NC(C(=O)O)C(C)C)ncnc2s1 (configuration not stated),-10,7,-8,11,3,13
COC(=O)c1ccc(-c2nc(-c3cccs3)no2)cc1,0,26,92*,5,64*,-1
NC(=O)COC(=O)c1c2c(nc3ccccc13)CCCCC2,0,20,5,4,55*,-4
COC(=O)[C@]12CCCCC=C1N(Cc1cccc3ccccc13)C(=O)[C@H](CC(=O)NCc1ccc(OC)c(OC)c1)C2,nt,-20,97*,nt,63*,nt
CCOC(=O)C1CCN(C(=O)c2ccc3c(c2)NC(=O)/C(=C\c2cccc(C)c2)S3)CC1,-1,-26,-12,-1,50,16
SMILES,CF NFkB inh,HIF-2a block,TWEAK Fn14 block,Peg3 prom inh,TROY NFkB inh,KKLEB tox
CCCCNC(=O)c1c(N)[nH]c(C(=O)c2ccccc2)c1-c1ccccn1,nt,10,10,nt,-4,nt
O=c1c2ccccc2sn1-c1ccccc1,1,-69,-10,65*,-61,-13
Cc1cc(C)n2nc(NCc3cccc(Br)c3)nc2n1,-6,-31,-18,-6,80*,-4
NS(=O)(=O)c1ccc(CNC(=O)/C=C/c2cccc(Cl)c2)cc1,-8,15,7,10,-1,-2
Oc1ccc(C[C@H]2CNCCN2CCCCC2CCCCC2)cc1,18,-3,-7,106*,-3,-31
Cc1ccc(NC(=O)CSc2ncnc3ccccc23)cc1S(=O)(=O)N1CCCCCC1,45,27,87*,6,53*,-10
Cc1ccc(NS(=O)(=O)c2cc([N+](=O)[O-])ccc2NNC(=S)Nc2cc(C)ccc2C)c(C)c1,44,-6,68*,38,53*,-24
O=C(Nc1ccccc1N1CCCCC1)c1ccc(Cl)c([N+](=O)[O-])c1,-2,17,-18,101*,-11,0
Cc1cccc(CNS(=O)(=O)c2ccc(-c3ccc(=O)[nH]n3)s2)c1,-11,10,-21,15,8,12
O=[N+]([O-])c1ccccc1CSc1ccccn1,-13,-35,-25,-13,-2,5
O=C(NNC(=S)Nc1cccc(C(F)(F)F)c1)c1ccccc1Cl,-6,-72,-2,10,-20,7
COc1cccc(N2CCN(C(C)C(=O)NC34CC5CC(CC(C5)C3)C4)CC2)c1 (configuration not stated),2,8,90*,13,4,-17
COC(=O)C(Cc1ccccc1)NC(=O)C(CC(C)C)NC(=O)OC(C)(C)C (configuration not stated),-4,8,-1,11,-10,-4
COc1cc(/C=C2/C(=O)c3cccc([N+](=O)[O-])c3C2=O)c(Br)cc1O,41,96*,57*,110*,28,-26
CN(C)c1ccc(N=C/C=C2/N(C)c3ccccc3C2(C)C)cc1,-8,-69,61*,-147,30,-1
CCN(CC)S(=O)(=O)c1ccc(NC(=O)c2ccc(N(C)S(C)(=O)=O)cc2)cc1,-3,13,50*,31,26,16
